Only some compounds are listed: those with a hit (about 3.5% of all), similar ones and a draw of the others.
HEK293 cAMP ctrl – raises cAMP in parental HEK293 cells, TSHR agonist counter-screen. 2.5% of 73,000 active. AID 938. Potency, µM (highest dose often 57.1 µM), for inactives: at the top dose activation, actives largely listed as activators. parental HEK293 CNG cAMP sensor, membrane potential fluorescence; active means well fitted activation curve with a large enough effect; inconclusive means small, poorly fitted or top-dose-only effect; inactive means no such curve, though single readings can be large or run the other way; further: % of control where 0% means no effect; nearly all actives have a fitted effect of over 55% in size
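Parental HEK 293 cells stably expressing a cAMP-gated CNG channel were loaded with membrane potential dye containing 100 uM RO 20-1724 for 60 min. Compound added for 30 min; depolarization read as fluorescence intensity at 590 nm.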
TSHR agonist – activates the human thyroid stimulating hormone receptor. HEK293-CNG-TSHR cells (CNG channel as cAMP sensor), membrane potential dye, cAMP. Potency, µM (doses to about 57.1 µM), without a hit: top-dose activation, usual class: activators. AID 926. 0.48% of 73,000 active. P16473; active means well fitted activation curve with a large enough effect in the main read-out, with a control signal flat, not every such curve was filed as active; inconclusive means small, poorly fitted or top-dose-only effect, or a change in a side signal; inactive means no such curve, though single readings can be large or run the other way; % of control where 0% means no effect;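 further: the control signal comes from parental cells without the receptor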
Target sequence (P16473 whole entry, looked up): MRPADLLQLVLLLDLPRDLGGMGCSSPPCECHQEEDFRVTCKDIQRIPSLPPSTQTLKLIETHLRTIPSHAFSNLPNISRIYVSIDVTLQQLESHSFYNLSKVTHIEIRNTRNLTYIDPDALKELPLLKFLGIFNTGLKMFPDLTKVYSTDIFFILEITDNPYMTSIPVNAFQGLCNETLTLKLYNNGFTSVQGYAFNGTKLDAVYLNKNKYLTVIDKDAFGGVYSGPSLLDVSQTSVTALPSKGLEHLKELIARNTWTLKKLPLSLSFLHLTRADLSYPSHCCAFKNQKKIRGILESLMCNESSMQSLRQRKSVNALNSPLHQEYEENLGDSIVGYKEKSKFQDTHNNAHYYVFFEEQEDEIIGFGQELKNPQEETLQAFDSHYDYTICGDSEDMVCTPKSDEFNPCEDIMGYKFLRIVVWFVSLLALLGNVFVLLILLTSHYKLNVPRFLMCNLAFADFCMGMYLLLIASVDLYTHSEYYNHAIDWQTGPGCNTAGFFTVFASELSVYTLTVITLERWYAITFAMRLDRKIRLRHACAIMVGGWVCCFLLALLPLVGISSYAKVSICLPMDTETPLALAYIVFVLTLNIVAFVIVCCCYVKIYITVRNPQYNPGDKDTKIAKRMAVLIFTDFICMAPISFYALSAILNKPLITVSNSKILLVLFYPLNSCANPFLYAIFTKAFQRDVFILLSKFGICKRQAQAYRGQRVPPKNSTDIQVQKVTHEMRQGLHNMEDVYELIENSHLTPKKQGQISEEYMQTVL
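HEK 293 cells stably expressing TSHR and a cAMP-gated CNG channel; parental CNG-only cells as counterscreen. Cells preloaded 60 min with membrane potential dye plus 100 uM RO 20-1724, then compound 30 min; fluorescence read at 590 nm.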
CRE-bla Fsk – CRE-bla signaling modulation under forskolin stimulation; CHO CRE-bla reporter (cAMP response element driving beta-lactamase), forskolin EC10, beta-lactamase ratio; Potency, µM (top dose mostly 38.2 µM), without a hit: top-dose activity change, negative = inhibition, most hits filed as activators; 2.5% of 71,000 active; active means well fitted activation curve with a large enough effect in the signal ratio, with a control signal flat, not every such curve was filed as active; inconclusive means small, poorly fitted or top-dose-only effect, or effect the other way, or a change in a side signal; the % refers to the signal ratio; further: % of control where 0% means no effect
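Reporter-gene assay: CHO cells with beta-lactamase behind cAMP responsive elements, co-treated with compound and EC10 NKH 477 for 3 hours at 37 degrees Celsius. Activity came from the 460/530 nm CCF4 emission ratio.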
Hsp90 Hop PPI – changes Hsp90-Hop TPR2A binding signal, up or down. AlphaScreen TPR2A-His6 binding biotin-Hsp90 C-terminal peptide. Potency, µM (highest dose often 57 µM), for inactives: at the highest dose activity change, negative = inhibition. 0.44% of 71,000 active; active means well fitted curve in either direction with a large enough effect; inconclusive means small, poorly fitted or top-dose-only effect, or another doubt; further: on the % scale 0 is the no-effect control and ±100 the full control effect
IkB signaling – IkB pathway inhibition in ABC-DLBCL cells | ABC-DLBCL IkBa-CBG/CBR dual luciferase ratio, 4 h; response scale: scaled: untreated 0%, proteasome inhibitor 100% | Potency, µM (series often up to 57.1 µM), for inactives: at the top dose IkBa stabilization activation | 0.04% of 110,000 active; active means well fitted curve in the direction sought with a large enough effect in the signal ratio, not every such curve was filed as active; inconclusive means small, poorly fitted or top-dose-only effect, or a change in a side signal; the % refers to the signal ratio;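 further: the direction sought is a rising ratio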
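Curves were fitted separately to fusion (green), unfused (red) and ratio luminescence, then classed by r2, magnitude and activity. Cells: OCI-Ly3, 4 h compound plus doxycycline at 37C; 10 uM MG-132 defined full response.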
* marks the source's active call; other numbers are inactive results; [ ] = another dose, or the depositor's remark. Potency means the concentration at half of the fitted maximal effect.

For Cc1noc(C)c1-c1ccc2ncnc(N3CCN(C)CC3)c2c1 the results were HEK293 cAMP ctrl inconclusive, TSHR agonist inconclusive, CRE-bla Fsk inconclusive, Hsp90 Hop PPI 4.1% and IkB signaling 8.5%[11.4 µM].
COc1ccc(-c2nc3cnc(N4CCOCC4)nc3n(Cc3cccs3)c2=O)cc1 was read as HEK293 cAMP ctrl 8.8%, TSHR agonist 14.3%, CRE-bla Fsk 0.501µM*, Hsp90 Hop PPI -6.9% and IkB signaling 0.8%[11.4 µM].
`COC(=O)c1ccccc1NC(=O)COC(=O)c1ccc(C)c(NC(=O)c2ccco2)c1` gave HEK293 cAMP ctrl inconclusive, TSHR agonist inconclusive, CRE-bla Fsk 2.51µM*, Hsp90 Hop PPI -2.9% and IkB signaling inconclusive.
CCOC(=O)CCc1c(C)c2ccc(O)cc2oc1=O was read as HEK293 cAMP ctrl 11.5%, TSHR agonist 29.6%, CRE-bla Fsk inconclusive, Hsp90 Hop PPI -2.1% and IkB signaling -2.2%.
`CCn1c(SCC(=O)c2ccccc2)nnc1-c1cccc(Cl)c1` gave IkB signaling -1.5%.
For COc1ccc(OC)c(-c2cc(C(=O)Nc3c(C)nn(Cc4ccc(Cl)cc4)c3C)no2)c1 the results were HEK293 cAMP ctrl 6.1%, CRE-bla Fsk 3.98µM*, Hsp90 Hop PPI -3.0% and IkB signaling inconclusive.
Cn1c(C(=O)N2CCc3ccccc3C2)cc2c(=O)n3ccccc3nc21 was read as HEK293 cAMP ctrl 2.0%, TSHR agonist 10.2%, CRE-bla Fsk inconclusive, Hsp90 Hop PPI 12.0% and IkB signaling -1.2%.
`COCCn1c(=O)c(C)nc2cnc(OCc3ccccc3)nc21` gave HEK293 cAMP ctrl 3.16µM*, TSHR agonist inconclusive, CRE-bla Fsk inconclusive, Hsp90 Hop PPI -1.0% and IkB signaling 1.9%[11.4 µM].
Screening C[C@@]12CCC3c4ccc(OC5C=CC(c6ccccc6)OC5CO)cc4CCC3C1CCC2=O (stereo partly drawn) returned HEK293 cAMP ctrl 12.3%[11.4 µM] and TSHR agonist 17.5%[11.4 µM].
For Cc1ccc2ccc3cccc4ccc1c2c34 the results were HEK293 cAMP ctrl 35.4%, TSHR agonist inconclusive, CRE-bla Fsk 14.7%, Hsp90 Hop PPI 39.8µM* and IkB signaling -1.4%.
`Cc1nn(C)cc1CNC(=O)c1cnn2c(C(F)F)cc(C3CC3)nc12` gave HEK293 cAMP ctrl 4.5%, TSHR agonist 20.0%, CRE-bla Fsk 3.98µM*, Hsp90 Hop PPI inconclusive and IkB signaling -1.1%.
For CC(C)C(NC(=O)c1ccccc1NC(=O)c1ccco1)C(=O)O (stereo not drawn) the results were HEK293 cAMP ctrl 31.6µM*, TSHR agonist inconclusive, CRE-bla Fsk -2.9%, Hsp90 Hop PPI inconclusive and IkB signaling -1.7%.
N#Cc1cccc(NC(=O)N2CC3(CCN(C(=O)c4cc(C(F)(F)F)cc(C(F)(F)F)c4)CC3)C2)c1 was read as HEK293 cAMP ctrl 5.3%, TSHR agonist -2.1%, CRE-bla Fsk -14.5%, Hsp90 Hop PPI -5.2% and IkB signaling 1.6%[11.4 µM].
For Cc1noc(C)c1COC(=O)c1ccccc1Oc1ccccc1 the results were HEK293 cAMP ctrl 31.6µM*, TSHR agonist inconclusive, CRE-bla Fsk inconclusive, Hsp90 Hop PPI 17.2% and IkB signaling 1.0%.
`COCCn1c(=O)c(-c2cccc(C#N)c2)nc2cnc(Nc3ccccc3)nc21` gave HEK293 cAMP ctrl 0.251µM*, TSHR agonist inconclusive, CRE-bla Fsk inconclusive, Hsp90 Hop PPI -5.5% and IkB signaling -10.8%[11.4 µM].
`COC(=O)c1oc2ccc(Br)cc2c1NC(=O)CCN1CCOCC1` gave HEK293 cAMP ctrl inconclusive, TSHR agonist inconclusive, CRE-bla Fsk 5.6%, Hsp90 Hop PPI 0.3% and IkB signaling 1.2%.
`Cc1ccc(-c2noc(CCC(=O)NC3CCCc4ccccc43)n2)cc1` (stereo not drawn) gave HEK293 cAMP ctrl 31.6µM*, TSHR agonist inconclusive, CRE-bla Fsk -5.9%, Hsp90 Hop PPI 3.3% and IkB signaling 1.0%.
Screening COc1cccc(-n2nnnc2SCC(=O)Nc2cccc(C)n2)c1 returned HEK293 cAMP ctrl 25.1µM*, TSHR agonist inconclusive, CRE-bla Fsk inconclusive, Hsp90 Hop PPI -0.9% and IkB signaling inconclusive.
c1ccc(-c2csc(Nc3nc(N4CCOCC4)nc(N4CCOCC4)n3)n2)cc1 was read as HEK293 cAMP ctrl inconclusive, TSHR agonist inconclusive, CRE-bla Fsk 2µM*, Hsp90 Hop PPI -2.7% and IkB signaling 3.9%.
`Cc1ccc(NC(=O)Cc2coc3c(C)c(C)ccc23)cc1Cl` gave IkB signaling -0.4%.
For COCCn1c(=O)c(C)nc2cnc(Oc3ccccc3)nc21 the results were HEK293 cAMP ctrl 19.0%, TSHR agonist 7.9%, CRE-bla Fsk inconclusive, Hsp90 Hop PPI -10.6% and IkB signaling -1.4%[11.4 µM].
Screening Cc1cc(C(F)(F)F)c2c(=O)[nH]c(=O)n(Cc3ccccc3)c2n1 returned HEK293 cAMP ctrl inconclusive, TSHR agonist inconclusive, CRE-bla Fsk inconclusive, Hsp90 Hop PPI -1.9% and IkB signaling 0.2%.
For C[C@@H]1NC(=O)[C@@H](C)COC(=O)[C@H](C)NC(=O)[C@@H](C)COC1=O the results were HEK293 cAMP ctrl 3.0%[11.4 µM] and TSHR agonist 3.3%[11.4 µM].
Screening C(=C\c1ccccc1)/CSc1nnc(-c2cnccn2)n1Cc1ccco1 returned HEK293 cAMP ctrl 12.6µM*, TSHR agonist inconclusive, CRE-bla Fsk inconclusive, Hsp90 Hop PPI -13.4% and IkB signaling 10.2%.
COc1cccc(C(=O)Nc2ccc3nc(SCc4ccc(C)cc4)sc3c2)c1 was read as IkB signaling -1.0%.
COc1cccc(NC(=O)Cn2c(=O)c3cccn3c3ccc(F)cc32)c1 was read as IkB signaling 1.1%.
For O=C(Nc1ccc(S(=O)(=O)Nc2cnc3ccccc3n2)cc1)c1ccc(Br)o1 the results were HEK293 cAMP ctrl 4.6%, TSHR agonist 6.8%, CRE-bla Fsk 3.98µM*, Hsp90 Hop PPI 3.2% and IkB signaling inconclusive.
Screening CN1CCc2c(sc3c2C(=O)NC(c2ccc(OC(=O)c4ccccc4)cc2)N3)C1 (stereo not drawn) returned IkB signaling -0.5%.
For COc1cc(Cn2c(-c3nonc3N)nc3ccccc32)ccc1C the results were HEK293 cAMP ctrl 25.1µM*, TSHR agonist inconclusive, CRE-bla Fsk inconclusive, Hsp90 Hop PPI 4.0% and IkB signaling 1.3%.
`COc1ccc(/C=C(/C#N)c2nc(-c3ccc(-c4ccccc4)cc3)cs2)cc1OC` gave IkB signaling -0.6%.

Source: PubChem
